# Activity calls are given as the source filed them. Calls follow the shape of the dose curve; as a rule, active = well fitted inhibition curve with a large enough effect; inconclusive = small, poorly fitted or top-dose-only effect; inactive = flat fitted curve, though single readings scatter.
# Tested on: Nanoluciferase (engineered Oplophorus gracilirostris luciferase)
# Assay: Primary Nanoluciferase (NLuc) qHTS assay for identification of artifact compounds. (AID 1845222);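 also: 0% = DMSO and -100% = no enzyme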
# Details: NLuc-conditioned medium, Nano-Glo luminescence, 5 min; series mostly up to 54.1 µM; activity, negative = inhibition: at the top concentration
# Summary of the method: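 Concentration-response data were obtained by luminescence after 5 min with Nano-Glo substrate at 1:100. The enzyme was diluted S16 NLuc-expressing cell medium, preincubated with compound for 15 min at RT. Curves were fitted with a 4-parameter Hill model.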
row,SMILES,"activity, negative = inhibition"
1,Cc1sc2c(c1C)C(c1ccc(Cl)cc1)=N[C@H](CC(=O)NCCCCNC(=O)COc1cccc3c1C(=O)N([C@H]1CCC(=O)NC1=O)C3=O)c1nnc(C)n1-2,1.84% (inactive)
2,CC1CCC(=O)CC(SCC(O)C(=O)O)CCC(=O)O1 (centres undefined),-0.305% (inactive)
3,COc1ccc(C[C@H]2COC(=O)[C@@H]2Cc2ccc(O[C@@H]3O[C@H](CO)[C@@H](O)[C@H](O)[C@H]3O)c(OC)c2)cc1OC,2.23% [at 25.7 µM] (inactive)
4,CCC(C)CNCC(=O)N1CCC2SC=CC2C1COc1cccc(C)c1 (centres undefined),1% (inactive)
5,C=C1CC2OC(=O)C(COC)C2C(OC(=O)/C(C)=C\C)CC2(C)OC1=CC2=O (centres undefined),-0.811% (inactive)
6,CCC(C)(OC(C)=O)C(=O)O[C@H]1[C@H](OC(C)=O)[C@]2(CO)[C@H](O)[C@H](O)[C@]3(C)C(=CCC4[C@@]5(C)CC[C@H](O[C@@H]6O[C@H](C(=O)O)[C@@H](O)[C@H](O[C@@H]7OC[C@H](O)[C@H](O[C@@H]8OC[C@H](O)[C@H](O)[C@H]8O)[C@H]7O)[C@H]6O[C@@H]6O[C@H](CO)[C@@H](O)[C@H](O)[C@H]6O)C(C)(C)C5CC[C@]43C)[C@@H]2CC1(C)C (some centres undefined),-1.71% [at 11.6 µM] (inactive)
7,NC(=O)c1nc(Nc2ccccc2)sc1NC(=O)C1CCCCC1,0.458% (inactive)
8,CC1=CC2/C=C(\C)CCC(O)C/C=C/C(=O)OC23C(=O)NC(CC(C)C)C3C1C (centres undefined),4.55% [at 25.7 µM] (inactive)
9,CC(=O)N1CCN(CCOc2ccc(C3CCN(C4=Nn5c(nnc5C(F)(F)F)CC4)CC3)cc2)CC1,-3.07% (inactive)
10,Cc1ccc(C(C)C)c(O[C@@H]2O[C@H](CO)[C@@H](O)[C@H](O)[C@H]2O)c1,-0.114% (inactive)
11,Cc1ccc(F)cc1S(=O)(=O)N[C@@H]1CCN(Cc2ccc(OC(C)C)cc2)C1,-9.11% (inactive)
12,O=c1[nH]c2ccccc2n1CCN1CCN(c2cccc(C(F)(F)F)c2)CC1,-2.15% (inactive)
13,CC(C)n1nc(C#Cc2ccccc2)c2c(N)ncnc21,1.43% (inactive)
14,CC(CCC1(O)OC2CC3C4CC=C5CC(O[C@@H]6O[C@H](CO)[C@@H](O[C@@H]7O[C@@H](C)[C@H](O)[C@@H](O)[C@H]7O)[C@H](O)[C@H]6O[C@@H]6O[C@@H](C)[C@H](O)[C@@H](O)[C@H]6O)CCC5(C)C4CCC3(C)C2C1C)CO[C@@H]1O[C@H](CO)[C@@H](O)[C@H](O)[C@H]1O (some centres undefined),2.85% [at 11.6 µM] (inactive)
15,O=C(Nc1cccnn1)N1CCN(c2nccc(-c3ccc(F)c(F)c3)n2)CC1,-7.4% [at 115 µM] (inactive)
16,C[C@H](Nc1cc2c(-c3ccc4c(c3)OCO4)noc2cn1)c1ccccc1,3.66% (inactive)
17,C=C1CCCC2(C)CCC(C(C)(C)OC3OC(C)C(O)C(O)C3OC(=O)/C(C)=C\C)CC12 (centres undefined),1.07% [at 25.7 µM] (inactive)
18,CC(C)c1cc(-c2ccc(F)c3ccccc23)nc(N)n1,0.292% (inactive)
19,C=C1C(=O)OC2C1CCC1(C)C(O)CCC(=C)C21 (centres undefined),2.1% (inactive)
20,C/C=C(/C)C(=O)OC1C=C2C3C(C)C(C)C(OC(=O)C(C)C(C)O)CC3(C)CCC2(C)C2(C)CC(OC(C)=O)C3C(C)(C)C(O)C(=O)CC3(C)C12 (centres undefined),4.28% [at 25.7 µM] (inactive)

row,SMILES,"activity, negative = inhibition"
1,C=C1C(=O)O[C@@H]2C(OC(=O)/C(C)=C\C)/C(C)=C\C(=O)/C=C(\C)C[C@H](O)[C@@H]12 (some centres undefined),-0.578% (inactive)
2,OC(CC1c2ccccc2-c2cncn21)C1CCCCC1 (centres undefined),-10.4% (inactive)
3,CCC(C)C(=O)O[C@H]1[C@H](O)[C@@]2(COC(C)=O)C(CC1(C)C)C1=CCC3[C@@]4(C)CC[C@H](O[C@@H]5O[C@H](C(=O)O)[C@@H](O)[C@H](O)[C@H]5O)[C@@](C)(CO)C4CC[C@@]3(C)[C@]1(C)C[C@@H]2O (some centres undefined),3.16% [at 11.6 µM] (inactive)
4,Nc1ncnc2c1c(-c1ccc(Cl)cc1)nn2-c1cccc(-c2cnnn2Cc2cccc(-c3ccccc3)c2)c1,0% (inactive)
5,CCC[C@H](N[C@H]1CCc2cc(F)cc(F)c2C1)C(=O)Nc1cn(C(C)(C)CNCC(C)(C)C)cn1,-1.14% (inactive)
6,CC(C)(C)C1CCN(C(=O)n2ncc(C(O)(c3ccccc3)c3ccccc3)n2)CC1,-5.85% (inactive)
7,C/C=C/C=C/C=C/C(=O)O[C@@H]1C=C2COC(=O)[C@]2(O)[C@@]2(C)CCCC(C)(C)[C@H]12,-22.7% [at 25.7 µM] (inactive)
8,C=CCc1ccc(OC(C)Cc2ccc(OC)c(OC)c2)c(OC)c1 (centres undefined),2.13% (inactive)
9,C=C(COC(=O)C(O)C(O)CN)C12OC1C1(C)C(=CC2=O)C(O)C(O)CC1C (centres undefined),-0.28% (inactive)
10,COC1CC(O[C@H]2CC[C@]3(C)C4CC[C@@]5(C)C(=O)[C@]4(CC[C@@H]3C2)CC[C@@H]5C2=CC(=O)OC2)OC(C)C1OC1OC(COC2OC(CO)C(O)C(O)C2O)C(O)C(O)C1O (some centres undefined),0% [at 11.6 µM] (inactive)
11,COC1CC(=O)C23C(=O)NC(Cc4c[nH]c5ccccc45)C2C(C)C2(C)OC2C3/C=C/CC(C)CC1O (centres undefined),1.08% [at 25.7 µM] (inactive)
12,Cc1ccc(C)c(NC(=O)[C@@H]2CCCN2S(=O)(=O)c2cccc3cccnc23)c1,-25.2% (inactive)
13,Fc1ccc(-c2nc(-c3ccccc3F)[nH]c2-c2ccncc2)cc1,-4.87% (inactive)
14,CC(C)(Cc1ccccc1)NCC(O)c1ccc(O)c(NS(C)(=O)=O)c1 (centres undefined),-7.97% (inactive)
15,COc1cc(NC(=O)c2cc(C3CC3)on2)c(OC)cc1Cl,3.6% (inactive)
16,C=C(C)C(=O)O[C@H]1[C@H]2C(=C)C(=O)O[C@@H]2/C=C(\CO)CC/C=C(/C=O)[C@@H]1O,0.136% (inactive)
17,CC(C)n1c(=O)c(C(=O)NC2CC3CCC(C2)N3C[C@@H](O)CN(C)S(C)(=O)=O)cc2ccccc21 (some centres undefined),-3.85% (inactive)
18,O=C(Nc1ccc(CN2CCOCC2)cc1)c1ccc(-c2cccc(Cl)c2)o1,-5.54% (inactive)
19,Cc1ccc(OC[C@H](O)[C@H](C)NC(C)C)c2c1CCC2,2.73% (inactive)

# Source: PubChem BioAssay (NCATS)
